The list is not random: actives were taken first. Their share in the collection is about 7.9%.
FMDV inh: antivirals against foot and mouth disease virus. FMDV antiviral cell-based qHTS. Potency, µM (doses to about 57.9 µM), actives largely listed as inhibitors. hit rate 1.2% among 410,000. AID 1159524; calls by dose curve; tested in HEK293T cells; also: read-out not given here; nearly all actives have a fitted effect of over 45% in size
Marburg entry inh: inhibitors of Marburg virus binding or cell entry; Marburg virus pseudotyped entry inhibition, cell reporter; Potency, µM (series often up to 37.8 µM), hits mostly inhibitors; hit rate 1.8% among 300,000; AID 540276; calls by dose curve; tested in HEK293 cells
HCV inh: inhibitors of hepatitis C virus infection; Potency, µM (top dose mostly 41.8 µM), most hits filed as inhibitors; Huh7.5.1 HCVcc-Cre infection, luciferase reporter, 44 h; hit rate 3.4% among 340,000; active = well fitted inhibition curve with a large enough effect; inconclusive = small, poorly fitted or top-dose-only effect, or another doubt; inactive = no such curve, though single readings can be large or run the other way
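HCVcc-Cre virus at an moi near 0.5 was added right after compound to cells cultured 4 h from seeding (1,000 cells/well). Luciferase activity was determined 44 h later, 15 min after substrate addition at RT.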
Lassa entry inh: blocks Lassa virus binding to or entry into cells; Lassa virus pseudotype entry inhibition, cell reporter; Potency, µM (highest dose often 37.9 µM), actives largely listed as inhibitors; hit rate 1.2% among 300,000; AID 540256; calls by dose curve; tested in HEK293 cells; also: nearly all actives have a fitted effect of over 50% in size
HCMV antiviral: blocks human cytomegalovirus replication; hit rate 4.5% among 410,000; activity change, negative = inhibition, % at 57.5 µM; HFF cells, HCMV-luciferase reporter, 72 h; hits give low values; in the data active = activity change below about -60%; inconclusive = no clear call, values can overlap the other calls; inactive = above about -39%
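After 16 h attachment at 37C, HFF cells received test compound and HCMV-luciferase (1 PFU/cell); reporter luminescence read 72 h later, data normalized against buffer-only and known inhibitor Salinomycin.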
A number is an active result.

Screening CSc1ccc(/C=C/c2cc(=O)c3ccccc3[nH]2)cc1 returned FMDV inh inactive, Marburg entry inh inconclusive, HCV inh inconclusive, Lassa entry inh inactive and HCMV antiviral inactive.
For CCOC1=C2[C@H](c3ccccc3)N(S(=O)(=O)c3ccc(C)cc3)C(C(C)(C)C)[C@H]2C(C#N)(C#N)C(C#N)(C#N)C1 (some centres undefined) the results were FMDV inh inconclusive and HCMV antiviral -100.
CCCS(=O)(=O)c1ncc(Cl)c(C(=O)Nc2ccc(S(=O)(=O)Nc3ncccn3)cc2)n1 was read as FMDV inh inactive, HCV inh inactive and HCMV antiviral inactive.
CCS(=O)(=O)c1ncc(Cl)c(C(=O)Nc2ccccc2)n1 was read as FMDV inh inconclusive, Marburg entry inh inconclusive, Lassa entry inh inconclusive and HCMV antiviral -103.
Screening CCCSc1ncc(Cl)c(C(=O)Nc2ccc(S(=O)(=O)N(C)c3ccccc3)cc2)n1 returned FMDV inh inactive, Marburg entry inh inactive, Lassa entry inh inactive and HCMV antiviral inactive.
CCn1c(SCC(=O)Nc2ccc(C(C)=O)cc2)nc2nc3c(cc2c1=O)COC(C)(C)C3 was read as FMDV inh inactive, HCV inh inactive and HCMV antiviral inactive.
Screening C[C@@H](CN1CCN(C)CC1)OC(=O)c1ccc(Cl)cc1Cl returned Marburg entry inh inactive.
`O=C(CN1c2cccc3cccc(c23)S1(=O)=O)NC1CCCCC1` gave FMDV inh inactive, HCV inh inconclusive and HCMV antiviral inactive.
Screening Clc1ccc(CSc2nccn2Cc2ccccc2)cc1 returned FMDV inh inactive, Marburg entry inh inconclusive, HCV inh inconclusive, Lassa entry inh inactive and HCMV antiviral inconclusive.
COc1ccc(CNC(=O)N2CC3ON=C(c4ccccc4C)C3C2)cc1 (centres undefined) was read as HCMV antiviral inactive.
For CCN(c1ccccc1)S(=O)(=O)c1ccc(NC(=O)c2nc(SC)ncc2Cl)cc1 the results were FMDV inh inactive, Marburg entry inh inconclusive, Lassa entry inh inconclusive and HCMV antiviral -86.
O=C(N/N=C/c1c[nH]c2ccccc12)c1cc(-c2ccc(-c3ccccc3)cc2)n[nH]1 was read as FMDV inh inconclusive, Marburg entry inh inconclusive, HCV inh inactive, Lassa entry inh inactive and HCMV antiviral -74.
`O=C(CCl)NN=C(c1ccccc1)c1ccccc1` gave FMDV inh 25µM, Marburg entry inh inactive, HCV inh inactive, Lassa entry inh inactive and HCMV antiviral inconclusive.
For Cc1cc(-c2ccccc2)n(-c2cc(N/N=C/c3ccccc3O)ncn2)n1 the results were FMDV inh inconclusive, Marburg entry inh 8.9µM, HCV inh inconclusive, Lassa entry inh 4.5µM and HCMV antiviral -96.
Screening CNC(=O)COC(=O)c1cc2c(C)nn(-c3ccc(F)cc3)c2s1 returned FMDV inh inactive, Marburg entry inh inconclusive, HCV inh inconclusive, Lassa entry inh inactive and HCMV antiviral inactive.
`CCOC(=O)c1sc(NC(=S)NC(=O)c2ccccc2)nc1C` gave FMDV inh inactive, HCV inh inactive and HCMV antiviral inactive.
Screening CC(=O)C1=NN(c2ccccc2)C(c2cccs2)N1c1ccc(N(C)C)cc1 (centres undefined) returned FMDV inh 16µM, Marburg entry inh inconclusive, HCV inh inconclusive, Lassa entry inh 21µM and HCMV antiviral -80.
O=C(NCc1ccc(F)cc1)c1cc2cccc3c2n1CCS3 was read as FMDV inh inactive, Lassa entry inh inconclusive and HCMV antiviral -70.
For CCOC(=O)c1cccn1C1C(=O)N(Cc2ccc(C(C)C)cc2)c2c(F)cccc21 (centres undefined) the results were HCMV antiviral inactive.
For CC(C)(C)c1ccc(-n2ncc3c2CCCC3NC(=O)CN2CCCC2=O)cc1 (centres undefined) the results were FMDV inh inconclusive, Marburg entry inh inactive, HCV inh 10µM, Lassa entry inh inconclusive and HCMV antiviral -66.9.
For Cc1nc2ccccc2nc1CN1CCOc2ccc(CN3CCc4sccc4C3)cc2C1 the results were FMDV inh inactive.
Screening N#Cc1cc2c(nc1SCc1ccccc1)CCC2 returned FMDV inh inactive, Marburg entry inh inactive, HCV inh inactive, Lassa entry inh inactive and HCMV antiviral inactive.
Screening COc1ccccc1N1CCN(C(=O)CSc2nnc(C)n2C2CC2)CC1 returned FMDV inh inactive, HCV inh inactive and HCMV antiviral inactive.
For COc1ccc(-n2c(/C=C/c3c(C)[nH]c4ccccc34)nc3ccccc3c2=O)cc1 the results were FMDV inh inactive, Lassa entry inh inactive and HCMV antiviral inactive.
COC(=O)c1[nH]c2ccc(C)cc2c1NC(=O)CN1CCc2cc(OC)c(OC)cc2C1 was read as FMDV inh inconclusive, Marburg entry inh inconclusive, HCV inh 10µM, Lassa entry inh inactive and HCMV antiviral inactive.
Cc1nn(-c2ccccc2)c(Cl)c1C(=O)NNC(=O)c1ccccc1O was read as FMDV inh inactive, HCV inh 10µM and HCMV antiviral inactive.
Screening COC(=O)c1cnc(Oc2ccc(NC(=O)NC(=O)c3c(F)cccc3F)cc2)cc1C(F)(F)F returned FMDV inh inactive, Marburg entry inh inactive, HCV inh inactive, Lassa entry inh inactive and HCMV antiviral inactive.
`Cc1ccc(/C=C2\C(=O)NC(=S)N(c3ccccc3F)C2=O)s1` gave FMDV inh inconclusive, Marburg entry inh inconclusive, HCV inh inconclusive, Lassa entry inh inconclusive and HCMV antiviral -101.
Screening O=[N+]([O-])c1ccc(Sc2nccn2Cc2ccccc2)cc1 returned Marburg entry inh inactive, HCV inh inactive, Lassa entry inh inactive and HCMV antiviral -77.
CCCS(=O)(=O)NC(=O)C1(C)CCCN(C(=O)CCc2ccccc2)C1 (centres undefined) was read as HCMV antiviral -65.1.
CCc1ccc(-n2c(N3CCN(c4cccc(Cl)c4)CC3)nc3ccccc3c2=O)cc1 was read as FMDV inh inactive, Marburg entry inh inconclusive, Lassa entry inh inactive and HCMV antiviral inactive.
`O=C(Cc1coc2ccc3ccccc3c12)NCc1ccccc1` gave FMDV inh inactive, Marburg entry inh inconclusive, HCV inh 10µM, Lassa entry inh inactive and HCMV antiviral inactive.
Screening CC(C)C(=O)Nc1nnc(SCC(=O)NCc2cccs2)s1 returned FMDV inh inactive, Marburg entry inh inconclusive, HCV inh inactive, Lassa entry inh inactive and HCMV antiviral -92.
CCOC(=O)C1CCN(C(=O)c2ccc(OCC(=O)Nc3cccc(C(F)(F)F)c3)c(OC)c2)CC1 was read as FMDV inh inconclusive, Marburg entry inh inconclusive, HCV inh 2.8µM, Lassa entry inh inconclusive and HCMV antiviral -70.
For Cc1cccn2c(=O)c3cc(C(=O)NCc4ccc(F)cc4)c(=N)n(CCCN4CCOCC4)c3nc12 the results were FMDV inh 4.5µM, HCV inh inconclusive and HCMV antiviral inactive.
CCC(C)(C)NC(=O)CSc1nc(Cc2ccccc2)nc2ccccc12 was read as FMDV inh inactive, Marburg entry inh inconclusive, HCV inh inactive, Lassa entry inh inactive and HCMV antiviral -72.

Bioassay records deposited in PubChem by National Center for Advancing Translational Sciences (NCATS).
